The panel holds about 83,000 compounds, 20% with a hit somewhere; the sample as a whole holds those more often.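 The test compound was applied at a single concentration to cells in 96-well plates for 48 hours, and percent growth was recorded.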 Values without a mark were called inactive. The source made the active and inactive calls. The calls were made as follows: active = growth percent below 10; inactive = the rest.

The test system of one experiment is T-47D breast. In words: NCI-60 one-dose screen, 48 h (100 = growth as untreated, 0 = no growth, -100 = all killed). The conditions noted are these: 10 µM unless noted.
Consider `COc1cc(C)cc2oc3oc(=O)c(C(=O)c4cc5cc(Br)ccc5o4)cc3c(=O)c12`, for which the growth is 107%.
For the compound `COc1ccc(OC)c([N+](=O)[O-])c1C(=O)CNC(C)=O`, the growth is 103%.
Turning to `COc1cc(C(=O)/C=C/c2c(-c3ccc(F)cc3)nc3sccn23)cc(OC)c1OC`, the growth is 19.8%.
For `C=C(C)C1CCC2(C(=O)O)CCC3(C)C(CCC4C5(C)CCC(OC(=O)NCc6ccccc6)C(C)(C)C5CCC43C)C12` (centres undefined), the growth was 33.9%.
Same read-out and setting: next, `CCOC(=O)c1ccc2nc(-c3c(C)nn(-c4ccccc4)c3N3CCOCC3)[nH]c2c1`: 73%.
The same measure, in the same setting: next, `Nc1nc(SCc2cccc([N+](=O)[O-])c2)c2[nH]cnc2n1`: 92.4%; `COc1ccc2nc3c(cc2c1)C(=O)CC(c1ccccc1)C3` (centres undefined): 75%.
Take `CCCC[C@@H](C=O)NC(=O)[C@H](CC(C)C)NC(=O)[C@H](CC(C)C)NC(=O)OCc1ccccc1`: the growth was -42.7% (active).
Still for that read-out and setting: next, `O=C(N/N=C/c1ccc([N+](=O)[O-])cc1)c1ccc(Br)o1`: 131%; `NC1=NC(=O)NC1(c1ccccc1)c1ccccc1`: 80.3%.
For the compound `CSc1nc2sc3cc(Cl)c(Cl)cc3n2c(=N)c1C#N`, the growth was 89.4%.
The same measure, in the same setting: next, `Cn1c(=O)c(C#N)c(-c2ccco2)n2c(S(=O)(=O)Cc3ccccc3)nnc12`: 90.6%.
On to `Nc1ccc2c(c1)Cc1cc(NC(=O)C(F)(F)F)ccc1-2`, for which the growth was 81.8%.
Same read-out and setting: in the case of `NC(=O)c1c(NC(=O)COC(=O)Cc2ccccc2F)sc2c1CCC2` it was 88.8%; in that of `Cc1cccc([N+](=O)[O-])c1I`, 104%; in that of `COc1ccc2nc3ccccc3c(NCCNCCO)c2c1`, 4.93% (active).
Same read-out and setting: in the case of `Cc1cc(NN=C(c2ccc(O)cc2)c2ccc(O)cc2)c([N+](=O)[O-])cc1[N+](=O)[O-]` it was 33.1%; in that of `N#Cc1c(Cl)nc(SCC2CO2)nc1-c1ccccc1` (centres undefined), 97.3%.
The same measure, in the same setting: next, `CCCCCCCCCCCCCCNC(=O)Nc1ccc(Cl)c(Cl)c1`: 33.9%; `O=C1NC(=O)c2cc([N+](=O)[O-])cc3cccc1c23`: 96.1%; `CCN(CC)CCSC(=O)C(O)(c1ccccc1)C1CCCC1` (centres undefined): 109%.
For the compound `CCC(Br)(CC)C(=O)c1ccc(OCC(=O)O)c(Cl)c1Cl`, the growth is 112%.
Regarding `COc1ccc(C2CC(c3cc(OC)c(OC)c(OC)c3)=NN2C(C)=O)cc1OCC(=O)Nc1nc2ccc(C(F)(F)F)cc2s1` (centres undefined), the growth was 67.5%.

In another experiment the test system is BT-549 breast. The experiment is described as above. The conditions noted are these: 10 µM unless noted.
`O=[N+]([O-])c1cc([N+](=O)[O-])c(NN=C(c2ccc(O)cc2)c2ccc(O)cc2)cc1Cl`: the growth was -11.6% (active).
For the compound `Cc1cc(SC#N)ncn1`, the growth was 126%.
The same measure, in the same setting: next, `O=C(N/N=C/c1c(Cl)cccc1Cl)c1cccc(Nc2ccnc(C(F)(F)F)c2)c1`: 90.8%; `O=[N+]([O-])c1cc([N+](=O)[O-])c(C(F)(F)F)cc1NN=C(c1ccc(O)cc1)c1ccc(O)cc1`: 132%.
For the compound `CCN(CC)CCCC(C)Nc1ccnc2cc(Cl)c(SCc3ccccc3)cc12` (centres undefined), the growth was -81% (active).
On the same count and under the same terms, next, `O=C(Oc1ccc(Cl)cc1[N+](=O)[O-])Oc1ccc(Cl)cc1[N+](=O)[O-]`: 119%; `COc1ccc2c3ccnc(C(F)(F)F)c3n(CCCCN)c2c1`: 52.4%; `CCOC(=O)c1c[nH]c2cc(OCC3CC3)c(OCC3CC3)cc2c1=O`: 113%.
Turning to `COc1ccc(-c2nc3ccccn3c2/C=C/C(=O)c2cc(OC)c(OC)c(OC)c2)cc1OC`, the growth is -0.101% (active).
As to `NC(=S)Cc1ccccc1`, the growth was 110%.
For the compound `CC(C)C1=NOC(=O)C1=Cc1cn(-c2ccccc2)nc1-c1cccc([N+](=O)[O-])c1`, the growth is 109%.
As to `O=c1c2c3c(sc2n2cnnc2n1Cc1ccccc1)CCCC3`, the growth was 95.7%.
For `COc1cc(C)cc2oc3oc(=O)c(C(=O)c4cc5cc(Br)ccc5o4)cc3c(=O)c12`, the growth is 100%.
The same measure, in the same setting: next, `COc1cc(C(=O)/C=C/c2c(-c3ccc(F)cc3)nc3sccn23)cc(OC)c1OC`: 19.2%; `CC(C)c1ccc(C(=O)Nc2nc3ccc(O)cc3s2)cc1`: 55.5%; `C=C(C)C1CCC2(C(=O)O)CCC3(C)C(CCC4C5(C)CCC(OC(=O)NCc6ccccc6)C(C)(C)C5CCC43C)C12` (centres undefined): 64.8%.
As for `Nc1nc(SCc2cccc([N+](=O)[O-])c2)c2[nH]cnc2n1`, the growth is 103%.
On the same count and under the same terms, next, `COc1ccc2nc3c(cc2c1)C(=O)CC(c1ccccc1)C3` (centres undefined): 51.7%; `CCCC[C@@H](C=O)NC(=O)[C@H](CC(C)C)NC(=O)[C@H](CC(C)C)NC(=O)OCc1ccccc1`: -70.3% (active).
In the case of `O=C(N/N=C/c1ccc([N+](=O)[O-])cc1)c1ccc(Br)o1`, the growth is 109%.
Turning to `NC1=NC(=O)NC1(c1ccccc1)c1ccccc1`, the growth is 131%.
Still for that read-out and setting: next, `Cn1c(=O)c(C#N)c(-c2ccco2)n2c(S(=O)(=O)Cc3ccccc3)nnc12`: 73.7%; `NC(=O)c1c(NC(=O)COC(=O)Cc2ccccc2F)sc2c1CCC2`: 106%; `COc1ccc2nc3ccccc3c(NCCNCCO)c2c1`: 8.11% (active).
On to `Cc1cc(NN=C(c2ccc(O)cc2)c2ccc(O)cc2)c([N+](=O)[O-])cc1[N+](=O)[O-]`, for which the growth was 90.8%.
On the same count and under the same terms, next, `N#Cc1c(Cl)nc(SCC2CO2)nc1-c1ccccc1` (centres undefined): 81.4%.
As to `CCCCCCCCCCCCCCNC(=O)Nc1ccc(Cl)c(Cl)c1`, the growth is 24.7%.
With `O=C1NC(=O)c2cc([N+](=O)[O-])cc3cccc1c23`, the growth is 96%.
Still for that read-out and setting: in the case of `CCN(CC)CCSC(=O)C(O)(c1ccccc1)C1CCCC1` (centres undefined) it was 109%; in that of `CCC(Br)(CC)C(=O)c1ccc(OCC(=O)O)c(Cl)c1Cl`, 79.1%; in that of `COc1ccc(C2CC(c3cc(OC)c(OC)c(OC)c3)=NN2C(C)=O)cc1OCC(=O)Nc1nc2ccc(C(F)(F)F)cc2s1` (centres undefined), 47.5%.

These data come from PubChem BioAssay (NCI).
